Experimental data: PubChem BioAssay (NCATS)
Results filed as inconclusive are left out. A call without a number means that no potency is given here. Unmarked numbers belong to inactive results. Active and inactive are the calls of the source. Calls come from the whole dose curve; as a rule, active = well fitted cell-killing curve with a large enough effect; inconclusive = small, poorly fitted or top-dose-only effect, or effect the other way; inactive = flat fitted curve, though single readings scatter.

Tests used:
Assay in all cases: Primary qHTS to identify gynecologic anti-cancer compounds using libraries of approved drugs and bioactive compounds (AID 1345084); note: nearly all actives have a fitted effect of over 55% in size
CASKI = conditions: Gynecologic cancer cell panel viability, ATPlite luminescence, 48 h; series mostly up to 57.5 µM
Method in brief: (§1)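 Five-concentration response, 48 h; readout is ATP-driven luciferase luminescence.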

Es-2 = conditions: Gynecologic cancer cell panel viability, ATPlite luminescence, 48 h; series mostly up to 57.5 µM
Method in brief: as §1

HeLa = conditions: Gynecologic cancer cell panel viability, ATPlite luminescence, 48 h; series mostly up to 57.5 µM
Method in brief: as §1

Hek293T = conditions: Gynecologic cancer cell panel viability, ATPlite luminescence, 48 h, control line for the selectivity index; series mostly up to 57.5 µM
Method in brief: as §1

JEG-3 = conditions: Gynecologic cancer cell panel viability, ATPlite luminescence, 48 h; series mostly up to 57.5 µM
Method in brief: as §1

OV90 = conditions: Gynecologic cancer cell panel viability, ATPlite luminescence, 48 h; series mostly up to 57.5 µM
Method in brief: as §1

CAOV3 = conditions: Gynecologic cancer cell panel viability, ATPlite luminescence, 48 h; series mostly up to 57.5 µM
Method in brief: as §1
Potency is the fitted concentration of half-maximal effect.

## CC(C)=CCC/C(C)=C/COCC1OC(n2ccc(=O)[nH]c2=O)C(O)C1O (stereo unspecified)
CASKI
  Potency: inactive
Es-2
  Potency: inactive
HeLa
  Potency: inactive
Hek293T
  Potency: inactive
JEG-3
  Potency: inactive

## C=C1C(=O)O[C@H]2CC(=C)[C@H]3CC[C@@](C)(O)[C@@H]3CC12 (stereo partly specified)
CASKI
  Potency: inactive
Es-2
  Potency: inactive
HeLa
  Potency: inactive
OV90
  Potency: inactive

## C[C@@H](Nc1ncnc2[nH]c(-c3ccc(O)cc3)cc12)c1ccccc1
CASKI
  Potency: 22.4 µM (active)
Es-2
  Potency: inactive
Hek293T
  Potency: inactive
JEG-3
  Potency: inactive
OV90
  Potency: inactive

## Fc1ccc(-n2cc(CCCCN3CCC4(CC3)OCc3ccccc34)c3ccccc32)cc1
CASKI
  Potency: inactive
Es-2
  Potency: inactive
HeLa
  Potency: inactive
Hek293T
  Potency: inactive
JEG-3
  Potency: inactive

## CCS(=O)c1nc(-c2cccc(OCc3ccccc3)c2)cc(C(F)(F)F)n1 (stereo unspecified)
CASKI
  Potency: inactive
Es-2
  Potency: inactive
HeLa
  Potency: inactive
OV90
  Potency: inactive

## COc1cc2c(Nc3cc(F)c(Cl)c(Cl)c3)ncnc2cc1OCC1CCCN(C)CCC1
CAOV3
  Potency: 12.6 µM (active)
JEG-3
  Potency: inactive
OV90
  Potency: 15.8 µM (active)

## Cn1c(=O)c2c(ncn2Cc2ccc(C(C)(C)C)cc2)n(C)c1=O
CAOV3
  Potency: inactive
JEG-3
  Potency: 14.1 µM (active)
OV90
  Potency: 10 µM (active)

## Cc1ccc(-c2cn3c4c(sc3n2)CCCC4)cc1
CASKI
  Potency: 17.8 µM (active)
Es-2
  Potency: 11.2 µM (active)
HeLa
  Potency: 12.6 µM (active)
Hek293T
  Potency: 12.6 µM (active)

## CC1CCCC(O)CC(=O)c2c(O)cc(O)cc2CC(=O)O1 (stereo unspecified)
CAOV3
  Potency: inactive
JEG-3
  Potency: inactive
OV90
  Potency: inactive

## COc1cc(C[C@H]2C(=O)OC[C@@H]2Cc2ccc(OC)c(OC)c2)ccc1O
CAOV3
  Potency: inactive
HeLa
  Potency: inactive
JEG-3
  Potency: inactive
OV90
  Potency: inactive

## C[C@H]1[C@H](/C=C/c2ccc(-c3ccccc3C#N)cn2)[C@@H]2[C@@H](C)OC(=O)[C@@H]2C[C@@H]1C
CAOV3
  Potency: inactive
OV90
  Potency: inactive

## C=CC(C)(O)CC/C=C(/C)COC(=O)C(C)C1CCC(C)(C=C)O1 (stereo unspecified)
CASKI
  Potency: inactive
Es-2
  Potency: inactive
HeLa
  Potency: inactive
Hek293T
  Potency: inactive
OV90
  Potency: inactive

## N#Cc1ccc(Nc2nc(-c3ccc(O)cc3O)cs2)cc1C(F)(F)F
CASKI
  Potency: 20 µM (active)
Es-2
  Potency: 14.1 µM (active)
HeLa
  Potency: 7.94 µM (active)

## CN(C)CCN(Cc1ccc(-c2ccc(CNCCc3ccccc3)cc2)cc1)C(=O)CCC1CCCC1
CAOV3
  Potency: 5.62 µM (active)
JEG-3
  Potency: 25.1 µM (active)
OV90
  Potency: 22.4 µM (active)

## C=CC(=O)Nc1cccc(Nc2nc(Nc3ccc(NC4CN(CCF)C4)cc3OC)ncc2C(F)(F)F)c1
CASKI
  Potency: 17.8 µM (active)
Es-2
  Potency: inactive
JEG-3
  Potency: inactive

## CN(C)CC1CCn2c(c(C3=C(c4cn(C)c5ccccc45)C(=O)NC3=O)c3ccccc32)C1 (stereo unspecified)
CAOV3
  Potency: 22.4 µM (active)
Hek293T
  Potency: inactive
JEG-3
  Potency: inactive
OV90
  Potency: 12.6 µM (active)

## C=C1CC[C@@H]2[C@](C)(CO)[C@H](O)CC[C@@]2(C)[C@@H]1C/C=C1/C(=O)OCC1O (stereo partly specified)
CAOV3
  Potency: inactive
HeLa
  Potency: inactive
JEG-3
  Potency: inactive
OV90
  Potency: inactive

## CC1=CC2/C=C(\C)CCC(O)C(=O)C(O)CC(=O)C23C(=O)NC(CC(C)C)C3C1C (stereo unspecified)
CASKI
  Potency: inactive
Es-2
  Potency: inactive
HeLa
  Potency: inactive
Hek293T
  Potency: inactive
JEG-3
  Potency: inactive
OV90
  Potency: inactive

## C=C(C=O)[C@]1(O)C[C@@]2(C)C(=CC1=O)C=C[C@H](OC(=O)/C=C/C=C/[C@H](C)CC)[C@@H]2C
CASKI
  Potency: inactive
Es-2
  Potency: inactive
HeLa
  Potency: inactive
JEG-3
  Potency: inactive

## CCOC(=O)c1cnc2ccc(-c3cncc(NS(=O)(=O)c4ccccc4)c3)cn12
CASKI
  Potency: 2 µM (active)
Es-2
  Potency: 3.16 µM (active)
HeLa
  Potency: 1.58 µM (active)
Hek293T
  Potency: 1.78 µM (active)
JEG-3
  Potency: 7.08 µM (active)
OV90
  Potency: 11.2 µM (active)

## CC(C)NC(=O)COc1cccc(-c2nc(Nc3ccc4[nH]ncc4c3)c3ccccc3n2)c1
CAOV3
  Potency: 25.1 µM (active)
HeLa
  Potency: 17.8 µM (active)
JEG-3
  Potency: inactive
OV90
  Potency: inactive

## CCc1cc(C(N)=O)ccc1-n1nc(C(C)C)c2c(-n3cnc(-c4cnn(C)c4)c3)ccnc21
CASKI
  Potency: inactive
Es-2
  Potency: inactive
HeLa
  Potency: inactive
JEG-3
  Potency: inactive

## Nc1nc(Nc2ccc3c(c2)CCC(N2CCCC2)CC3)nn1-c1cc2c(nn1)-c1ccccc1CCC2 (stereo unspecified)
CAOV3
  Potency: 7.94 µM (active)
JEG-3
  Potency: inactive
OV90
  Potency: inactive

## C=C1C(=O)O[C@H]2/C=C(/C)[C@@H](OC(C)=O)C/C=C(\C)C[C@@H](OC(=O)/C(=C/C)COC(=O)/C(=C/C)CO)[C@@H]12
CAOV3
  Potency: 8.91 µM (active)
HeLa
  Potency: inactive
OV90
  Potency: inactive

## C=CC(=O)Nc1ccc(CN2C(=O)N(c3cc(OC)cc(OC)c3)Cc3cnc(Nc4ccc(N5CCN(C)CC5)cc4)nc32)cc1
CASKI
  Potency: 14.1 µM (active)
Es-2
  Potency: inactive
Hek293T
  Potency: inactive
OV90
  Potency: inactive

## Nc1nc(O)c(C2=C3C(=Nc4ccccc43)C(=O)NCC2)[nH]1
CASKI
  Potency: inactive
Es-2
  Potency: inactive
HeLa
  Potency: inactive
Hek293T
  Potency: inactive
OV90
  Potency: inactive

## O=C1C(Cc2ccc(O)cc2)N2C(=O)CCN(C(=O)NCc3ccccc3)C2CN1Cc1cccc2ccccc12 (stereo unspecified)
CASKI
  Potency: inactive
Es-2
  Potency: 8.91 µM (active)
JEG-3
  Potency: inactive

## O=C(NO)c1cnc(N2CCN(S(=O)(=O)c3ccc4ccccc4c3)CC2)nc1
CAOV3
  Potency: inactive
OV90
  Potency: 3.98 µM (active)

## Cc1nnc(C[C@@H]2C=C(c3ccc(Cl)cc3)c3ccccc3-n3c(C)nnc32)o1
CASKI
  Potency: inactive
Es-2
  Potency: 12.6 µM (active)
OV90
  Potency: 20 µM (active)

## CCCCNc1ncc2c(-c3ccc(S(=O)(=O)N4CCOCC4)cc3)nn(C3CCC(O)CC3)c2n1 (stereo unspecified)
CAOV3
  Potency: 7.94 µM (active)
HeLa
  Potency: 10 µM (active)
JEG-3
  Potency: inactive

## COc1cccc(-c2cn(-c3ccc(CCN4CCC(O)CC4)cc3)c3ncnc(N)c23)c1
CAOV3
  Potency: 14.1 µM (active)
OV90
  Potency: 28.2 µM (active)

## C=C1/C(=C/C=C2\CCC[C@]3(C)[C@@H]([C@H](C)CC[C@@H](O)C(C)(C)O)CC[C@@H]23)C[C@@H](O)C[C@@H]1O
CASKI
  Potency: inactive
Es-2
  Potency: inactive

## CO[C@@H]1CC(OC2CCC3(C)C(CCC45CCC(C6=CC(=O)OC6)C(C)(CCC43)C5=O)C2)O[C@H](C)[C@@H]1O[C@@H]1O[C@H](CO[C@@H]2O[C@H](CO)[C@@H](O)[C@H](O)[C@H]2O)[C@@H](O)[C@H](O)[C@H]1O (stereo partly specified)
CASKI
  activity change, negative = cytotoxicity: -0.149% [at 11.6 µM]
Es-2
  Potency: 3.16 µM (active)
OV90
  activity change, negative = cytotoxicity: -22.2% [at 11.6 µM]
